The supplement of paper PMC6555819

What was measured:
Assay in all cases: PBM binding z-score (relative to random genomic background probes); higher = stronger binding; sequences stand for … in GC…GCGATTGACAGCGTAGAATGAAGG
[1] = tested on: FXR:RXRa (NR concentration 270 nM, RXRa partner concentration 90 nM)
How it was run: (§1)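 Binding buffer was PBS pH 7.4 with 2% milk, 0.02% Triton X-100, 1 mM DTT, 0.2 mg/mL BSA and 0.4 mg/ml salmon testes DNA. In it, ligand-free nuclear receptor dimers were incubated 1 h on custom Agilent 4×180K protein-binding microarrays carrying double-stranded probes. Antibodies against each partner (one per run) detected binding, and z-scores were calculated against random background probes after regression normalization of scanned fluorescence.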

[2] = tested on: LXRa:RXRa (NR concentration 270 nM, RXRa partner concentration 90 nM)
How it was run: as §1

[3] = tested on: LXRa homodimer (NR concentration 270 nM)
How it was run: as §1

[4] = tested on: LXRb:RXRa (NR concentration 270 nM, RXRa partner concentration 90 nM)
How it was run: as §1

[5] = tested on: LXRb homodimer (NR concentration 270 nM)
How it was run: as §1

[6] = tested on: PPARa:RXRa (NR concentration 270 nM, RXRa partner concentration 90 nM)
How it was run: as §1

[7] = tested on: PPARg:RXRa (NR concentration 180 nM, RXRa partner concentration 90 nM)
How it was run: as §1

[8] = tested on: PPARg:RXRa 270nM:90nM, anti-RXR (NR concentration 270 nM, RXRa partner concentration 90 nM)
How it was run: as §1

[9] = tested on: PPARg:RXRa 30nM:10nM, anti-RXR (NR concentration 30 nM, RXRa partner concentration 10 nM)
How it was run: as §1

[10] = tested on: PPARg:RXRa 90nM:30nM, anti-RXR (NR concentration 90 nM, RXRa partner concentration 30 nM)
How it was run: as §1

[11] = tested on: PPARg:RXRa DBDmut IVT, anti-RXR (DBD mutation: RXRa K156A/R161A, NR concentration 270 nM, RXRa partner concentration 90 nM)
How it was run: as §1

[12] = tested on: PPARg:RXRa IVT, anti-PPARg (NR concentration 270 nM, RXRa partner concentration 90 nM)
How it was run: as §1

[13] = tested on: PPARg DBDmut:RXRa IVT, anti-PPARg (DBD mutation: PPARg1 K132A/R137A, NR concentration 270 nM, RXRa partner concentration 90 nM)
How it was run: as §1

[14] = tested on: PPARg DBDmut IVT, anti-PPARg (DBD mutation: PPARg1 K132A/R137A, NR concentration 270 nM)
How it was run: as §1

[15] = tested on: PPARg homodimer (NR concentration 180 nM)
How it was run: as §1

[16] = tested on: PXR:RXRa (NR concentration 270 nM, RXRa partner concentration 90 nM)
How it was run: as §1

[17] = tested on: PXR homodimer (NR concentration 270 nM)
How it was run: as §1

[18] = tested on: RARa:RXR (NR concentration 270 nM, RXRa partner concentration 90 nM)
How it was run: as §1

[19] = tested on: RARa homodimer (NR concentration 270 nM)
How it was run: as §1

[20] = tested on: RARb:RXRa (NR concentration 270 nM, RXRa partner concentration 90 nM)
How it was run: as §1

Sequence	PBM binding z-score [1]	PBM binding z-score [2]	PBM binding z-score [3]	PBM binding z-score [4]	PBM binding z-score [5]	PBM binding z-score [6]	PBM binding z-score [7]	PBM binding z-score [8]	PBM binding z-score [9]	PBM binding z-score [10]	PBM binding z-score [11]	PBM binding z-score [12]	PBM binding z-score [13]	PBM binding z-score [14]	PBM binding z-score [15]	PBM binding z-score [16]	PBM binding z-score [17]	PBM binding z-score [18]	PBM binding z-score [19]	PBM binding z-score [20]
ATATGTAGGTGATCGGGTCATTCAGTTTGCGCAT	1.36	1.47	0.268	1.79	0.875	4.72	6.45	5.32	3.24	5.22	7.23	7.11	1.94	2.7	1.86	3.27	6.72	2.77	0.81	2.01
AATACTGGGTCATCGTAGGCCAGAGTACGCACAG	3.75	4.06	1.07	2.04	0.0752	4.49	6.86	5.4	3.02	4.86	6.46	6.97	1.65	2.15	1.67	2.44	0.428	2.35	0.903	3.49
AATACAGGGTAATCGTAGGCCAGAGTACGCACAG	0.175	1.34	-0.0914	0.309	-0.0115	0.447	1.25	0.792	0.499	0.377	2.12	2.19	0.939	0.00215	-0.0424	0.0668	0.0801	0.578	0.101	0.525
TCTAGTTGGTCACAGAGGTCACACACGACGGGTA	4.73	4.98	3.92	4.46	1.51	4.84	4.45	5.18	4.12	5.26	2.85	4.35	1.86	0.876	6.9	5.58	2.89	6.16	4.36	4.28
CCTTACGGATCACGAGGTTATAGCACGACGAGCG	0.639	1.1	0.818	1.11	0.481	1.48	1.06	0.294	0.0325	0.104	0.221	0.106	-0.412	0.232	1.02	1.02	0.695	1.36	0.995	0.621
CCTAGTTGGGCAAGGTCACACACGCTATAGGTAC	3.55	3.21	1.32	3.28	0.0205	3.88	2.45	2.92	1.03	2.25	0.83	2.2	0.202	0.558	2.56	3.9	1.13	4.04	1.63	3.91
ATCTCTAGGTAAGACTCAGTACAGTGAAGAACGC	0.589	0.377	0.528	0.101	0.88	0.1	0.293	-0.0568	0.341	0.016	1.66	1.18	0.455	1.12	1.13	-0.0434	0.717	0.344	1.32	0.147
